Columns and labels:
Experiment in all cases: PBM binding z-score (relative to random genomic background probes); higher = stronger binding; sequences stand for … in GC…GCGATTGACAGCGTAGAATGAAGG
[1] = tested on: PPARg:RXRa DBDmut IVT, anti-RXR (DBD mutation: RXRa K156A/R161A, NR concentration 270 nM, RXRa partner concentration 90 nM)
Summary of the method: (§1)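 Custom Agilent 4×180K protein-binding microarrays carried double-stranded probes. Their 34-nt variable regions held direct-repeat seeds, single-nucleotide variants, half-site ablations and random human genomic background sequences. Arrays were incubated 1 h with ligand-free nuclear receptor dimers in PBS pH 7.4, 2% milk, 0.02% Triton X-100, 1 mM DTT, 0.2 mg/mL BSA and 0.4 mg/ml salmon testes DNA. Antibodies against each partner (one per run) detected binding, and scanned fluorescence was regression-normalized. Binding z-scores use random background probes as reference.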

[2] = tested on: PPARg:RXRa IVT, anti-PPARg (NR concentration 270 nM, RXRa partner concentration 90 nM)
Summary of the method: as §1

[3] = tested on: PPARg DBDmut:RXRa IVT, anti-PPARg (DBD mutation: PPARg1 K132A/R137A, NR concentration 270 nM, RXRa partner concentration 90 nM)
Summary of the method: as §1

[4] = tested on: PPARg DBDmut IVT, anti-PPARg (DBD mutation: PPARg1 K132A/R137A, NR concentration 270 nM)
Summary of the method: as §1

[5] = tested on: PPARg homodimer (NR concentration 180 nM)
Summary of the method: as §1

[6] = tested on: PXR:RXRa (NR concentration 270 nM, RXRa partner concentration 90 nM)
Summary of the method: as §1

[7] = tested on: PXR homodimer (NR concentration 270 nM)
Summary of the method: as §1

[8] = tested on: RARa:RXR (NR concentration 270 nM, RXRa partner concentration 90 nM)
Summary of the method: as §1

[9] = tested on: RARa homodimer (NR concentration 270 nM)
Summary of the method: as §1

[10] = tested on: RARb:RXRa (NR concentration 270 nM, RXRa partner concentration 90 nM)
Summary of the method: as §1

[11] = tested on: RARb homodimer (NR concentration 270 nM)
Summary of the method: as §1

[12] = tested on: RARg:RXRa (NR concentration 270 nM, RXRa partner concentration 90 nM)
Summary of the method: as §1

[13] = tested on: RARg homodimer (NR concentration 270 nM)
Summary of the method: as §1

[14] = tested on: RXRa DBDmut IVT, anti-RXR (DBD mutation: RXRa K156A/R161A, NR concentration 90 nM)
Summary of the method: as §1

[15] = tested on: RXRa homodimer (NR concentration 180 nM)
Summary of the method: as §1

[16] = tested on: THRa:RXRa (NR concentration 90 nM, RXRa partner concentration 90 nM)
Summary of the method: as §1

[17] = tested on: THRa homodimer (NR concentration 90 nM)
Summary of the method: as §1

[18] = tested on: VDR homodimer (NR concentration 270 nM)
Summary of the method: as §1

Sequence | PBM binding z-score [1] | PBM binding z-score [2] | PBM binding z-score [3] | PBM binding z-score [4] | PBM binding z-score [5] | PBM binding z-score [6] | PBM binding z-score [7] | PBM binding z-score [8] | PBM binding z-score [9] | PBM binding z-score [10] | PBM binding z-score [11] | PBM binding z-score [12] | PBM binding z-score [13] | PBM binding z-score [14] | PBM binding z-score [15] | PBM binding z-score [16] | PBM binding z-score [17] | PBM binding z-score [18]
CCTGCTAGGTCAATAGTCAGCTAAAGCAGCTCGC | 3.97 | 3.08 | -0.361 | -0.649 | 0.586 | 0.324 | -0.908 | 0.911 | -1.08 | 3.45 | 2.18 | 3.06 | 3.91 | 1.56 | 1.42 | 1.74 | 0.258 | -0.379
TCATATAGGTAAACAGGTGGAAGTCCGTAAGTTA | 4.42 | 3.02 | 0.862 | 0.82 | 1.12 | 0.46 | 0.859 | 0.577 | 0.928 | 0.625 | 0.247 | 0.462 | 0.0474 | 1.38 | 0.624 | 0.188 | 0.00908 | 0.154
ATCGAAAGGGCGACGAGGTGAGTATACACCGTTT | -0.129 | 0.9 | 0.582 | 0.302 | 0.304 | 0.264 | 0.172 | 0.542 | 0.176 | 1.74 | 1 | 1.16 | 1.28 | -0.425 | 0.969 | 1.99 | 0.542 | 0.597
CCTTACGGGCCACTCCAGGTTATAGCATCGGAGT | 0.503 | 0.46 | -1.12 | -0.87 | 0.232 | 0.0123 | 0.0587 | 0.0279 | 0.0434 | 0.496 | 0.457 | 0.099 | 0.515 | -0.62 | -0.0369 | 2.62 | 0.204 | 0.0382
TCTTGAAGATCAGCAGGTTAAGAAAGCTGGCCAA | 1.75 | -0.514 | -1.09 | -0.481 | -0.436 | 0.0848 | -0.299 | 0.104 | -0.00981 | 0.0583 | -0.114 | -0.154 | -0.281 | 0.572 | 0.316 | -0.00481 | -1.05 | -0.317
TCTAGTTTGTCAAAGGTCACACACTCGAAATGCG | 2.53 | 4.9 | 1.7 | 3.34 | 4.88 | 5.82 | 1.78 | 6.66 | 2.78 | 4.98 | 4.86 | 6.06 | 5.71 | 2.14 | 6.98 | 4.07 | 1.98 | 2.58
CCTAGCAGGCCAATCTGGGTGACTCAAGGCTTGA | 2.96 | 3.53 | -0.721 | -0.739 | -0.0827 | -0.581 | -0.777 | 0.391 | -0.515 | 0.0785 | -0.195 | -0.294 | -0.326 | -0.391 | -0.592 | 2.16 | -0.548 | -0.648
CGTCAAAGTTCAACCAAGGTAACGTAAAGCACGC | 0.703 | 2.22 | 0.566 | 0.664 | 3.1 | 5.55 | 4.15 | 4.39 | 1.73 | 5.25 | 4.13 | 5.85 | 6.21 | 4.5 | 4.98 | 5.14 | 1.18 | 4.3
ATCTGTAGGTTAAGGGTCATTCAGGTTGGTTCGC | 3.99 | 5.75 | 1.73 | 1.69 | 3.99 | 5.59 | 3.35 | 6.53 | 2.88 | 3.77 | 4.02 | 5.03 | 3.89 | 2.02 | 6.57 | 3.69 | 2.07 | 4.28
GCGACTGGGGCCTCAGCAGGTTACCATAACTTAA | -0.00241 | -0.47 | -1.2 | -1.98 | -0.186 | -0.277 | -0.863 | 0.0865 | -1.06 | 0.0626 | 0.199 | -0.489 | -0.568 | -0.479 | -0.182 | 1.19 | -0.118 | -0.622
AGAATGAGGTTATACGGAGATCAGGGAAGAAAGT | 2.35 | 2.05 | 1.14 | 0.774 | 0.836 | 1.25 | 0.96 | 1.74 | 0.352 | 1.5 | 1 | 1.95 | 1.1 | 1.68 | 2.26 | 2.33 | 0.836 | 0.95
GCTTGTAGATCAGGGTTAAGAAAGACTAAGCTAA | 0.93 | 0.657 | -0.0573 | -0.809 | 0.18 | 0.366 | -0.121 | 0.69 | -0.311 | 0.352 | 0.053 | 0.416 | 0.152 | 0.053 | 0.823 | 0.939 | -0.435 | 0.148
CGTCAAAGTTCAAGGTATCGTAACAGAAAGCAGC | 0.378 | 1.35 | -0.37 | 0.459 | 2.03 | 3.81 | 1.91 | 3.09 | 1.17 | 4.93 | 3.49 | 4.96 | 5.95 | 4.18 | 3.95 | 1.94 | -0.0941 | 3.17
ATACCAAGGTGATCGTGAGGTCGTTTATACTAAC | 0.676 | 1.12 | 0.496 | 0.607 | 0.889 | 3.27 | 2.05 | 2.19 | 0.982 | 1.51 | 1.98 | 2.29 | 1.01 | 1.06 | 1.36 | 3.56 | 2.59 | 3.5
TCTTGTAGCTCAAGCAGGTTAAGAAAGCCTGAGT | 0.652 | -0.0591 | -0.768 | -0.282 | -1.23 | -0.102 | -0.596 | -0.128 | -0.944 | -0.012 | -0.116 | -0.427 | -0.42 | 0.0335 | -0.207 | 0.103 | -1.07 | -0.763
CCGACTGTGGCATAAGGTTACCATAAGCCAGCCC | 1.12 | 0.305 | -0.617 | -0.541 | 0.621 | 0.365 | 0.018 | 0.961 | 0.166 | 0.964 | 1.24 | 0.6 | 0.353 | 0.486 | 0.923 | 2.37 | 1.7 | -0.189

From the supplement of paper PMC6555819
